# Test results reported in PubChem BioAssay (Tox21).
# Inconclusive results are not listed. Active and inactive are the calls of the source. Calls follow the shape of the dose curve; as a rule, active = well fitted cell-killing curve with a large enough effect in the repeat runs; inconclusive = weak or mixed curves, or effect the other way; inactive = flat fitted curve, though single readings scatter.
# Assay: qHTS assay to identify small molecule agonists of the sonic hedgehog signaling (Shh) pathway - cell viability counter screen (AID 1259366); also: nearly all actives have a fitted effect of over 50% in size
# Details: NIH/3T3 Gli1-Luc viability, CellTiter-Fluor, 24 h; series mostly up to 92.4 µM; viability change, negative = cytotoxic: at the top concentration
# Excerpt: National Center for Advancing Translational Sciences [NCATS]
# NIH Chemical Genomics Center [NCGC]
# U.S. Environmental Protection Agency [EPA]
# National Institutes of Environmental Health Sciences [NIEHS]
# National Toxicology Program [NTP]
# U.S. Food and Drug Administration [FDA]
# The sonic hedgehog (Shh) pathway is essential for normal embryonic development. Dysregulation of the Shh pathway can cause severe developmental defects in organs. Therefore chemicals that interfere with the pathway are potential developmental toxicants. A cell line designated 3T3Gli1-Luc (DMB/OARSA/CFSAN/FDA, Laurel, MD), a NIH/3T3 derived clone containing stably integrated Gli1-Luc reporter is used to detect chemical interference of the Shh pathway, by changes in the expression of the firefly Luc gene under the control of the Gli1 transcriptional response element. This cell line was used to screen Tox21 libraries for identifying and prioritizing the potential developmental toxicants that interfere Shh pathway. The cytotoxicity of the compounds was tested in parallel by measuring the cell viability using CellTiter-Fluor assay system (Promega, Madison, WI) in the same wells.
# Tox21 Assay Protocol Summary:
# 3T3 Gli1-Luc cells were dispensed at 2,000 per well in 5uL of culture medium into white solid bottom 1536-well plates (Greiner Bio-One, Monroe, NC) using a Multidrop Combi (Thermo Scientific, Waltham, MA) dispenser. The assay plates were incubated at 37 C and 5% CO2 for 4hr, and then 23nL of compounds dissolved in DMSO and positive control were transferred using a Pintool station (Wako, San Diego, CA). The assay plates were incubated at 37C and 5% CO2 for 24hr. For viability read, after 23hr of compound treatment, 1uL of CellTiter-Fluor reagent (Promega Corporation, Madison, WI) was added to each well of the assay plates using Flying Reagent Dispenser (FRD, Aurora Discovery, San Diego, CA) and incubated the assay plates at 37C for 1hr. The fluorescence signal was quantified using a ViewLux plate reader (Perkin Elmer, Shelton, CT).
# % is scaled to controls: 0 for no effect and ±100 for the full control effect; potency is read from the fitted curve at half-maximal effect.
SMILES,"viability change, negative = cytotoxic",Potency
[As]#[In],1.49% (inactive),–
C[C@@H]1CN(C2CCC(C#N)(c3ccc(F)cc3)CC2)CC[C@]1(C(=O)O)c1ccccc1 (stereo not given in full),21.7% [at 42.5 µM] (inactive),–
O=CNC(N1CCN(C(NC=O)C(Cl)(Cl)Cl)CC1)C(Cl)(Cl)Cl (stereo not given),1.66% (inactive),–
CCOc1nc(C(Cl)(Cl)Cl)ns1,5.83% (inactive),–
CCCSP(=S)(OCC)Oc1ccc(Cl)cc1Cl (stereo not given),7.24% (inactive),–
CC(=O)CC(c1ccc(Cl)cc1)c1c(O)c2ccccc2oc1=O (stereo not given),-19.1% (inactive),–
COc1ccc(C(=O)N2CCCC2=O)cc1,-2.72% [at 42.5 µM] (inactive),–
CCCCC(=O)Cl,-9.17% (inactive),–
COP(=S)(OC)Oc1ccc(S(N)(=O)=O)cc1,15.9% [at 42.5 µM] (inactive),–
CNC(=O)O/N=C(\C)SC,1.45% (inactive),–
C(CCOCC1CO1)COCC1CO1 (stereo not given),2.54% (inactive),–
CCC1(c2ccccc2)C(=O)NC(=O)NC1=O,-3.98% (inactive),–
Cc1nnc2n1-c1sc(CCC(=O)N3CCOCC3)cc1C(c1ccccc1Cl)=NC2,1.46% [at 42.5 µM] (inactive),–
CC1(C)COP(Oc2ccccc2)OC1,-6.69% (inactive),–
N#CCNCC#N,4.06% (inactive),–
C=C(C)CN(CC)c1c([N+](=O)[O-])cc(C(F)(F)F)cc1[N+](=O)[O-],12.3% (inactive),–
CC(=O)Nc1cc([As](=O)(O)O)ccc1O,1.55% [at 42.5 µM] (inactive),–
COc1cc(OC)nc(NC(=O)NS(=O)(=O)c2ncccc2C(=O)N(C)C)n1,0.77% (inactive),–
CCCCc1c(C)nc(NCC)[nH]c1=O,0.739% (inactive),–
CC(C)(C)C(=O)C(Oc1ccc(Cl)cc1)n1cncn1 (stereo not given),-18.1% (inactive),–

SMILES,"viability change, negative = cytotoxic",Potency
CCN(CC)C(C)C(=O)c1ccccc1 (stereo not given),3.52% [at 42.5 µM] (inactive),–
CCN(CC)c1nc(C)cc(OP(=S)(OC)OC)n1,1.65% (inactive),–
CCC/C(=N\OCC)C1=C(O)CC(CC(C)SCC)CC1=O (stereo not given),11.8% (inactive),–
C1CCC(C2CCCCC2)CC1,-2.52% (inactive),–
Cc1nc(N)nc(N)n1,0.133% (inactive),–
C=C(C)[C@@H]1CC=C(C=O)CC1,-3.98% (inactive),–
Fc1cc(Br)ccc1CBr,2.95% [at 42.5 µM] (inactive),–
CCCSC(=O)Cl,-1.4% (inactive),–
CNC(=O)Oc1ccc(N(C)C)c(C)c1,-9.72% (inactive),–
O=[N+]([O-])c1cccc(O)c1,-4.72% (inactive),–
CCCCOC(=O)[C@@H](C)Oc1ccc(Oc2ccc(C#N)cc2F)cc1,1.65% (inactive),–
CCOP(=S)(Oc1cnc(C(C)(C)C)nc1)OC(C)C (stereo not given),1.55% (inactive),–
CCC(C)(C)c1cc(-n2nc3ccccc3n2)c(O)c(C(C)(C)CC)c1,10.4% (inactive),–
Nc1cnn(-c2ccccc2)c(=O)c1Cl,3.74% (inactive),–
ClC(Cl)Br,0.803% (inactive),–
CCCSC(=O)N(CCC)CCC,4.94% (inactive),–
O=[N+]([O-])c1ccc2c3c(cccc13)CC2,-13.2% (inactive),–
COc1cccc2c1cc([N+](=O)[O-])c1c(C(=O)O)cc3c(c12)OCO3,–,12.2 µM (active)
OCCBr,-1.49% (inactive),–
ClCCCN1CCN(c2cccc(Cl)c2)CC1,-5.23% [at 42.5 µM] (inactive),–
